{
  "source": "PubChem BioAssay AID1018",
  "about": "(Sanford-Burnham Center for Chemical Genomics, 2008)",
  "note": "Among all 200,000 compounds or so, about 15 (0.007%) were called active. Only a selection was taken, and actives are over-represented in it overall. Values without a mark were called inactive. Rule as the data show it: active = displacement above about 50%; inactive = the rest.",
  "data": [
    {"molecular_target": "E3 ubiquitin-protein ligase XIAP (Homo sapiens) (UniProt P98170)", "sequence (P98170 whole entry, looked up, the tested form may be a part)": "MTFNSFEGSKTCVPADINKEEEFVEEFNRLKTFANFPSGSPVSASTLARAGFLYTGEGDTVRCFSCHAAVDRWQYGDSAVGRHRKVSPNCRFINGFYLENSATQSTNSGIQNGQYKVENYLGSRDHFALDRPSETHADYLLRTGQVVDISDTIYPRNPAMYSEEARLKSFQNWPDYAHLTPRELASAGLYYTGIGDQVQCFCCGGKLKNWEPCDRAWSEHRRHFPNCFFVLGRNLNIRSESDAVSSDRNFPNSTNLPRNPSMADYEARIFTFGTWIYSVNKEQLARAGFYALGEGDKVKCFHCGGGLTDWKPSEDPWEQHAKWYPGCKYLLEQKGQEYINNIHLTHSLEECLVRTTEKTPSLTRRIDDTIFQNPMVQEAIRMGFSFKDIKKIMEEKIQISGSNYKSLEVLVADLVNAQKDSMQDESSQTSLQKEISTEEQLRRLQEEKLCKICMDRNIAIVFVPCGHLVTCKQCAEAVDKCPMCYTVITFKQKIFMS", "experiment": "XIAP antagonists, biochemical, IAP family, fluorescence polarization (AID 1018)", "details": "XIAP BIR domain, fluorescence polarization peptide displacement; at 20 µM; hits give high values", "values": [
      {"smiles": "O=C(COc1cccc(NC(=O)c2cccc([N+](=O)[O-])c2)c1)c1ccc(F)cc1", "displacement": "59.8% (active)"},
      {"smiles": "CCOC(=O)/C=C/S(=O)(=O)c1ccc(NC(C)=O)cc1", "displacement": "-2.6%"},
      {"smiles": "CC(=O)NC1C(=O)N(CCc2ccccc2)c2ccccc21", "note": "(stereo unspecified)", "displacement": "1.5%"},
      {"smiles": "Cc1cccc(OCC(=O)NNC(=O)c2cccs2)c1", "displacement": "-3.8%"},
      {"smiles": "O=C(c1ccc2c(=O)n(C3CCCC3)c(=S)[nH]c2c1)N1CCN(C2CCCCC2)CC1", "displacement": "-21.2%"},
      {"smiles": "COc1ccc(/C(O)=C2/C(=O)C(=O)N(CCN(C)C)C2c2cccnc2)cc1OC", "note": "(stereo unspecified)", "displacement": "-8.8%"},
      {"smiles": "O=c1[nH]nc(CNc2ccc(OC(F)(F)F)cc2)c2ccccc12", "displacement": "-3.9%"},
      {"smiles": "C[N+]1(CC(=O)OCCCc2ccccc2)CCCC1", "displacement": "-9.6%"},
      {"smiles": "O=C1c2ccccc2-c2onc3ccc(NCc4ccco4)c1c23", "displacement": "76.4%"},
      {"smiles": "CCOC(=O)C1(CC2CC2)CCN(S(=O)(=O)/C=C/c2ccccc2)CC1", "displacement": "-6.8%"},
      {"smiles": "CC(=O)C1C(c2cccc(F)c2)NC(=O)NC1(O)C(F)(F)F", "note": "(stereo unspecified)", "displacement": "0%"},
      {"smiles": "COc1ccccc1N1CCN(C(=O)CCN2C(=O)c3cccc4cccc(c34)C2=O)CC1", "displacement": "-4.4%"},
      {"smiles": "COc1ccc(CN2C(=O)c3cccnc3C2Nc2cc(Cl)ccc2OC)cc1", "note": "(stereo unspecified)", "displacement": "63.8% (active)"},
      {"smiles": "CC(=O)c1cc(-c2ccccc2)n(CC(=O)Nc2cc(C)cc(C)c2)c1C", "displacement": "-1%"},
      {"smiles": "Cc1cccc(-c2n[nH]c(=S)n2-c2ccccc2)c1[N+](=O)[O-]", "displacement": "-3.7%"},
      {"smiles": "CCOC(=O)CSC(=S)NC(=O)c1ccc(OC)cc1", "displacement": "-1.6%"},
      {"smiles": "Cc1ccc(Cn2cccc2C2=NC(C)CO2)cc1", "note": "(stereo unspecified)", "displacement": "-0.2%"},
      {"smiles": "c1ccc(Cn2nnc3c(NCc4ccc5c(c4)OCO5)nc(C4CC4)nc32)cc1", "displacement": "-10.8%"},
      {"smiles": "COc1ccc(CN2C(=O)c3cccnc3C2Nc2ccc(OC)c(Cl)c2)cc1", "note": "(stereo unspecified)", "displacement": "-2%"},
      {"smiles": "CC1CCN(S(=O)(=O)c2ccc(N/N=C(/C#N)C(N)=O)cc2)CC1", "displacement": "-6.4%"},
      {"smiles": "Cc1ccc(C2NC(=O)NC3=C2CCc2ccccc23)cc1", "note": "(stereo unspecified)", "displacement": "-5.1%"},
      {"smiles": "CC(C)(C)n1nnnc1C(c1cccnc1)N1CCN(c2cccc(C(F)(F)F)c2)CC1", "note": "(stereo unspecified)", "displacement": "-2.9%"},
      {"smiles": "Cc1ccc(Cn2nnc3c(=O)[nH]c(C4CCN(S(=O)(=O)c5ccc(C)cc5)CC4)nc32)cc1", "displacement": "-2%"},
      {"smiles": "Cn1c(=O)[nH]c(=O)c2c1nc(N1CCCCC1)n2CCSc1nc2ccccc2o1", "displacement": "-3.9%"},
      {"smiles": "CC(=O)Nc1ccccc1OCC(=O)NCCc1ccc(Cl)cc1Cl", "displacement": "-8.3%"},
      {"smiles": "CN(C)CCCOC(=O)COc1ccc(C(C)(C)C)cc1", "displacement": "-1.4%"},
      {"smiles": "Cc1ccc(C(=O)Nc2ncc(C)s2)o1", "displacement": "-3.4%"},
      {"smiles": "O=C(Nc1ccccc1C(F)(F)F)NC1CCCCC1", "displacement": "-2.8%"},
      {"smiles": "O=C(CCCOc1ccccc1)Nc1ccc(S(=O)(=O)N2CCOCC2)cc1", "displacement": "-4.6%"},
      {"smiles": "O=C(Nc1cn(-c2ccccc2)nc1-c1ccc(Cl)cc1)c1ccccc1", "displacement": "-8.1%"},
      {"smiles": "CCNS(=O)(=O)c1ccc(Br)c(OC)c1", "displacement": "-3.2%"},
      {"smiles": "O=[N+]([O-])c1ccccc1OCCCN1CCOCC1", "displacement": "-4.4%"},
      {"smiles": "CCOC(=O)c1c(C(=O)OCC)c(C)n(N2C(=O)CSC2=S)c1C", "displacement": "-39.5%"},
      {"smiles": "C=CC(=O)NCCCc1cc(C(C)(C)C)c(O)c(C(C)(C)C)c1", "displacement": "-6.9%"},
      {"smiles": "Cc1nn2cc(-c3ncc(C(F)(F)F)cc3Cl)cnc2c1Br", "displacement": "-5.1%"},
      {"smiles": "COc1ccc(-c2nc(CC(=O)O)cs2)cc1OC", "displacement": "-0.6%"},
      {"smiles": "Cc1ccc(C)c2[nH]c(=O)c(CN(Cc3ccco3)C(=S)NCC3CCCO3)cc12", "note": "(stereo unspecified)", "displacement": "0.3%"},
      {"smiles": "CCOC(=O)C1(CC2CC2)CCN(Cc2ccc(O)c(Cl)c2)CC1", "displacement": "-4.8%"},
      {"smiles": "CN(C)S(=O)(=O)c1ccc(C(=O)Nc2ccnn2C2CCCCC2)cc1", "displacement": "-3.3%"},
      {"smiles": "N=C1C(c2ccccc2)=C(O)CN1c1ccccc1N1CCOCC1", "displacement": "-6.4%"},
      {"smiles": "Cc1cc(NC(=O)COn2nnc3ccc(Cl)cc32)no1", "displacement": "-5.1%"},
      {"smiles": "O=C(O)/C=C\\C(=O)NCc1cccnc1", "displacement": "-9.2%"},
      {"smiles": "CC(C)CNC(=O)NC(=O)COc1ncnc2sccc12", "displacement": "-1.4%"},
      {"smiles": "COCCN1CCN(c2c3c(nc4cc(-c5cccc(F)c5)nn24)CCC3)CC1", "displacement": "-10.3%"},
      {"smiles": "C#CCOCCOCCOCCNc1nc(N2CCN(C(=O)[C@H](CCCCN)n3cc([C@@H](N)C(C)CC)nn3)CC2)nc(N2CCN(C(=O)[C@H](CCCCN)n3cc([C@@H](N)CO)nn3)CC2)n1", "note": "(stereo partly specified)", "displacement": "3.3%"},
      {"smiles": "O=C(OCCC1Oc2cccnc2NC1=O)c1ccc(F)cc1", "note": "(stereo unspecified)", "displacement": "-2.6%"},
      {"smiles": "COc1cccc(C(=O)COc2cccc(NC(=O)c3cccc([N+](=O)[O-])c3)c2)c1", "displacement": "-1.9%"},
      {"smiles": "Cc1cc(C)c(NC(=S)N(CCN(C)C)Cc2cccs2)c(C)c1", "displacement": "-10.6%"},
      {"smiles": "COC(=O)c1cc2n3ccccc3c(C)c(-c3ccccc3)c-2c1C(=O)OC", "displacement": "72.2% (active)"},
      {"smiles": "CCN(c1ccccc1)S(=O)(=O)c1cc(C(=O)Nc2ccccc2Cl)ccc1F", "displacement": "-5.8%"},
      {"smiles": "O=C(O)[C@H](Cc1ccccc1)N1Cc2ccccc2C1=O", "displacement": "2.3%"},
      {"smiles": "Cc1ccccc1N(CC(=O)O)S(C)(=O)=O", "displacement": "-4.6%"},
      {"smiles": "CC(C)c1ccc(C2NC(=O)NC3=C2CCc2ccccc23)cc1", "note": "(stereo unspecified)", "displacement": "52.5% (active)"},
      {"smiles": "C=C(C)C1Cc2c(C)nn(-c3cccc4ccccc34)c2C1", "note": "(stereo unspecified)", "displacement": "-4.8%"},
      {"smiles": "O=C(CNC(=O)c1ccc(N2C(=O)c3ccccc3C2=O)cc1)OCC(=O)c1ccccc1", "displacement": "-3.8%"},
      {"smiles": "Cc1onc(-c2c(F)cccc2Cl)c1C(=O)N1CCc2ccccc2C1", "displacement": "-8.4%"},
      {"smiles": "CN(C)c1nc(N)nc(CSc2nnnn2-c2ccccc2)n1", "displacement": "-5.7%"},
      {"smiles": "COCCNC(=O)NC(=O)COC(=O)c1ccc2[nH]c3c(c2c1)CCCC3", "displacement": "-1.1%"},
      {"smiles": "CSc1nnc(-c2cccs2)n1-c1ccccc1", "displacement": "0.8%"},
      {"smiles": "CCOc1cccc2cc(C(=O)N3CCc4ccccc43)c(=O)oc12", "displacement": "-88.7%"},
      {"smiles": "O=C(c1cc(COc2ccc(F)cc2F)on1)N1CCSCC1", "displacement": "-0.5%"},
      {"smiles": "Cc1nc(NCc2ccc3c(c2)OCO3)c2nnn(Cc3ccccc3)c2n1", "displacement": "-8.1%"},
      {"smiles": "O=S(=O)(/C=C/c1ccccc1)N1CCN(c2ccccc2)CC1", "displacement": "-3.9%"},
      {"smiles": "CCN1CCCC1CNC(=O)Cn1cccc1C(=O)c1ccccc1", "note": "(stereo unspecified)", "displacement": "-6.4%"},
      {"smiles": "N/C(=N\\OC(=O)CCC1CCCC1)c1ccc([N+](=O)[O-])cc1", "displacement": "-1.2%"},
      {"smiles": "COc1ccc(OC)c(NC(=O)C23CC4CC(C2)CC(n2cnc(Br)n2)(C4)C3)c1", "displacement": "-3.2%"},
      {"smiles": "O=C(Nc1nnc(Cc2ccc(Cl)cc2)s1)C1CCCO1", "note": "(stereo unspecified)", "displacement": "-3.9%"},
      {"smiles": "O=C(CNC(=O)c1ccc(N2C(=O)c3ccccc3C2=O)cc1)OCC(=O)c1ccc(Cl)cc1", "displacement": "77.6% (active)"},
      {"smiles": "Cc1ccccc1NC(=O)Cc1c(O)c2ccccc2[nH]c1=O", "displacement": "-1.1%"},
      {"smiles": "CCOc1cc(N2CCOCC2)c(OCC)cc1NC(=O)CSc1ncccn1", "displacement": "-8.5%"},
      {"smiles": "O=C(COc1ccccc1)Nc1ccncc1", "displacement": "-2.7%"},
      {"smiles": "Cc1ccc2nc(C3CCCN(C(=S)Nc4ccccc4C)C3)[nH]c2c1", "note": "(stereo unspecified)", "displacement": "-10%"},
      {"smiles": "O=C(Cn1cc2c(n1)CCCCC2)NC1CCN(Cc2ccccc2)CC1", "displacement": "-4.9%"},
      {"smiles": "O=C(COC(=O)CCc1nc2ccccc2s1)Nc1cccc(S(=O)(=O)N2CCOCC2)c1", "displacement": "-5.8%"},
      {"smiles": "CCOC(=O)c1ccc(NC(=S)NCCCN2CCCCC2)cc1", "displacement": "-4.4%"},
      {"smiles": "Cc1ccc(NC(=O)c2cccc(Cl)c2)nc1", "displacement": "-1.6%"},
      {"smiles": "Cc1ccc(Cn2nnc3c(=O)[nH]c(C4CCN(S(=O)(=O)c5ccc(F)cc5)CC4)nc32)cc1", "displacement": "63.3% (active)"},
      {"smiles": "CCOC(=O)C(=O)Nc1cc(Cl)ccc1C", "displacement": "-10.6%"},
      {"smiles": "Nc1nc(-c2ccco2)nn1S(=O)(=O)c1ccc(Cl)cc1", "displacement": "-2.1%"},
      {"smiles": "CCOC(=O)N1CCN(c2cc(NCCC(=O)O)c3c4c(onc24)-c2ccccc2C3=O)CC1", "displacement": "67.3% (active)"},
      {"smiles": "CC(=O)C(C(C)=O)C1(O)C(=O)c2ccccc2C1=O", "displacement": "-3.4%"},
      {"smiles": "O=c1c(Cc2ccc(F)cc2)c(O)ccn1CCc1ccccn1", "displacement": "-4.4%"},
      {"smiles": "O=C(O)CCc1nc(-c2ccc(Cl)cc2)no1", "displacement": "-3.7%"},
      {"smiles": "Cc1ccc(-n2c(-c3ccccc3)c[n+]3c2CCc2ccccc2-3)c(C)c1", "displacement": "-4.9%"},
      {"smiles": "CCCCCCCCNC(=O)c1cnsn1", "displacement": "-0.1%"},
      {"smiles": "COC(=O)C(NNc1ccccc1C)(NC(=O)c1ccc(F)cc1)C(F)(F)F", "note": "(stereo unspecified)", "displacement": "-3.9%"},
      {"smiles": "CC(C)(C)n1nnnc1C(c1ccncc1)N(Cc1ccccc1)Cc1ccco1", "note": "(stereo unspecified)", "displacement": "-4.2%"},
      {"smiles": "CCC(C)NC(=O)Cc1c(OC)ccc2cc(Br)ccc12", "note": "(stereo unspecified)", "displacement": "-4.6%"},
      {"smiles": "COC(=O)c1c(Cl)c2n3ccccc3c(C)c(-c3ccccc3)c-2c1C(=O)OC", "displacement": "-0.6%"},
      {"smiles": "CCN1/C(=C/c2ccc3cc(C)ccc3[n+]2CC)Sc2cc(C)ccc21", "displacement": "1.8%"},
      {"smiles": "Cc1ccc(CNC(=O)Cn2cc(C(F)(F)F)ccc2=O)cc1", "displacement": "-2.9%"},
      {"smiles": "CN1CCN(CC(O)COC(c2ccccc2)c2ccccc2)CC1", "note": "(stereo unspecified)", "displacement": "-2.7%"},
      {"smiles": "CC(C)(C)C1=C(C#N)C(c2ccncc2)C(C#N)=C(N)O1", "note": "(stereo unspecified)", "displacement": "-0.4%"},
      {"smiles": "O=C(NC1CCCc2ccccc21)c1ccc(S(=O)(=O)N2CCOCC2)cc1", "note": "(stereo unspecified)", "displacement": "-3.4%"},
      {"smiles": "CCCOC(=O)/C(=C\\C=C\\c1ccco1)NC(=O)c1ccccc1", "displacement": "-0.1%"},
      {"smiles": "Cc1sc2ncn(-c3ccccc3)c(=O)c2c1C", "displacement": "4.2%"}
    ]}
  ]
}
